Among all 360,000 compounds or so, about 1,300 (0.36%) were called active. The sample holds actives, similar compounds and a random draw of the others, so the mix is not that of the screen. Rule as the data show it: active = inhibition above about 19%; inactive = the rest.
The molecules below were run on T-cell receptor (TCR) (assay: inhibitors of human TCR-CD3 interaction, primary screen, biochemical, fluorescence, TAMRA-labeled TCR probe (AID 651800;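 also: recombinant mutant TCR 2C K166C tagged with TAMRA read by polarization; 0% = receptor in buffer alone and 100% = receptor with positive control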)). Settings: at 9.4 µM, hits give high values.
With `Cc1cc(OC(=O)NCCc2ccc(F)cc2)ccc1F` the inhibition was 1.4% (inactive).
With `O=S(=O)(O)c1cc2onnc2c2ccccc12` the inhibition was 28.6% (active).
`CC(C)[C@@H](C)/C=C/[C@@H](C)[C@H]1CC[C@@H]2[C@]1(C)CCC1[C@]23C=C[C@]2(C[C@@H](O)CC[C@]12C)N(c1ccc([N+](=O)[O-])cn1)O3` (stereo partly specified) was tested, and the inhibition was 0.39% (inactive).
For `O=C(NCc1ccccc1)[C@@H]1CCCN1C(=O)[C@@H](NS(=O)(=O)c1ccc(F)cc1F)C1CCCCC1`, the inhibition was -7.08% (inactive).
For `CC(=O)C1=C(C)N(Cc2ccccc2)C(=S)NC1c1cccc(Br)c1` (stereo unspecified), the inhibition was -1.04% (inactive).
`Cc1ccccc1C(=O)NNC(=O)CN1C(=O)c2ccccc2C1=O` was tested, and the inhibition was -5.72% (inactive).
In the case of `Cn1c(=O)c(C(=O)Nc2ncccn2)c(O)c2ccccc21`, the inhibition is reported as 3.65% (inactive).
In the case of `COC(=O)C1=C(C)N(Cc2cccc(C(F)(F)F)c2)C(=NCc2ccccc2)NC1c1ccccc1C(F)(F)F` (stereo unspecified), the inhibition is reported as 2.13% (inactive).
In the case of `C=C1c2c(Cl)ccc(O)c2C(O)=C2C(=O)[C@]3(O)C(O)=C(C(N)=O)C(=O)[C@@H](N(C)C)[C@@H]3[C@@H](O)C12` (stereo partly specified), the inhibition is reported as 33.5% (active).
With `Cc1ccc(CCC(=O)Nc2ncc(Cc3cc(Cl)ccc3Cl)s2)o1` the inhibition was -1.49% (inactive).
For `CCOC(=O)/C=C/c1ccccc1O`, the inhibition was 0.35% (inactive).
`Cc1cc(C(=O)CCC(=O)NNC(=O)c2ccccc2O)c(C)s1` was tested, and the inhibition was 25.6% (active).
In the case of `CC(=O)c1c(C)[nH]c(C(=O)COc2ccc3c(C)cc(=O)oc3c2)c1C`, the inhibition is reported as -7.65% (inactive).
With `Cc1cccc(C(=O)Nc2ccc3c(c2)C(=O)N(CC(C)C)C3=O)c1` the inhibition was -1.41% (inactive).
In the case of `Cc1ncc(CO)c(/C=N/NC(=O)c2cccc(S(=O)(=O)N3CCCC3)c2)c1O`, the inhibition is reported as 27.1% (active).
For `COc1ccc(CC(=O)N/N=C/c2cc([N+](=O)[O-])cc(Br)c2O)cc1`, the inhibition was 37.3% (active).
With `COCc1[nH]nc2c1C(c1ccccc1)N(c1ccccc1)C2=O` (stereo unspecified) the inhibition was 5.26% (inactive).
In the case of `CC(c1ccccc1)n1c(NCCCn2ccnc2)nc2c1c(=O)[nH]c(=O)n2C` (stereo unspecified), the inhibition is reported as 5.62% (inactive).
For `COc1ccc(NS(=O)(=O)c2cc(NC(=O)C3CCCCC3)ccc2N2CCOCC2)cc1`, the inhibition was 0.76% (inactive).
For `COC(=O)[C@]12C[C@H](CC(=O)NCc3ccccc3)C(=O)N(CCC3=CCCCC3)C1=C[C@H](C(C)(C)C)O[C@@H]2C`, the inhibition was -4.03% (inactive).
In the case of `COc1cc2ccc(C(C)=O)c(O)c2cc1OC`, the inhibition is reported as -7.1% (inactive).
`CCOc1[nH]n(-c2ccc(Cl)cc2)c(=O)c1C=Nc1ccc(O)cc1` was tested, and the inhibition was 28% (active).
With `COc1ccc(/C(=N\O)c2nccc3cc(OC)c(OC)cc23)cc1OC` the inhibition was 37.5% (active).
`CC1(C)OC(=O)C2=C(CC(CCc3ccccc3)OC2c2ccc(Cl)cc2)O1` (stereo unspecified) was tested, and the inhibition was 0.34% (inactive).
`COC(=O)[C@]12C[C@H](CC(=O)NCCCCc3ccccc3)C(=O)N(Cc3ccc4c(c3)OCO4)C1=C[C@H](C(C)(C)C)O[C@@H]2C` was tested, and the inhibition was -0.56% (inactive).
With `C[C@H](O)[C@@H]1CN2CCc3ccc(-c4ccc5c(c4)OCO5)cc3[C@@H]2C[C@@H]1N(C)C(=O)C1CCCCC1` the inhibition was 8.65% (inactive).
`CC(NC(=S)Nc1ccc(S(N)(=O)=O)cc1)c1ccc2c(c1)OCO2` (stereo unspecified) was tested, and the inhibition was -3.8% (inactive).
`O=C(C(=O)N1CCC(CNC(=O)c2cccnc2Cl)CC1)c1cccs1` was tested, and the inhibition was 0.67% (inactive).
In the case of `COC(=O)N1Cc2ccnnc2CC1c1ccccc1Br` (stereo unspecified), the inhibition is reported as 12% (inactive).
`CCOC(=O)C1=C(C(=O)OCC)C2N(Cc3ccc(C#N)cc3)c3ccccc3[C@@]23C[C@@H](C(=O)OC)N(S(=O)(=O)c2ccc(F)cc2)C3=N1` (stereo partly specified) was tested, and the inhibition was -0.94% (inactive).
For `CC1CCN(c2ccc(S(=O)(=O)Nc3cc(C(=O)O)cc(C(=O)O)c3)cc2[N+](=O)[O-])CC1`, the inhibition was 2.91% (inactive).
With `COc1ccc(C(=O)NC(=S)NNC(=O)CCc2ccccc2)cc1` the inhibition was 101% (active).
For `C=CCN1C(=O)N(Cc2ccccc2)c2ccccc2S1(=O)=O`, the inhibition was -2.76% (inactive).
In the case of `C#CCOCCOCCOCCNc1nc(N2CCN(C(=O)C([C@@H](C)CC)n3cc(C(N)COC(=O)C(F)(F)F)nn3)CC2)nc(N2CCN(C(=O)[C@H](Cc3ccc(O)cc3)n3cc(C(N)[C@H](C)CC)nn3)CC2)n1` (stereo partly specified), the inhibition is reported as 1.55% (inactive).
`CN1C(=O)CN2CCc3ccccc3C2c2cc(Cl)ccc21` (stereo unspecified) was tested, and the inhibition was -2.81% (inactive).
With `CN(C)CCNC(=O)C(C(=O)c1ccccc1)n1ccccc1=O` (stereo unspecified) the inhibition was 27.9% (active).
With `CC(=NNC(N)=O)c1ccc(Cl)c(-n2cccc2)c1` the inhibition was -1.93% (inactive).
With `COC(=O)Cc1nnn2c1[C@H](C)[C@@H](OC)c1cc(Br)ccc1-2` the inhibition was -3.71% (inactive).
In the case of `COc1ccccc1N(CC(=O)Nc1c(C)n(C)n(-c2ccccc2)c1=O)S(=O)(=O)c1ccccc1`, the inhibition is reported as 3.09% (inactive).
`COc1cc(OC)cc(-c2c(-c3ccc(F)cc3)c3cc(-c4ccc5cc[nH]c5c4)ccc3n2C)c1` was tested, and the inhibition was -1.04% (inactive).
In the case of `C=CC[C@]12C[C@@]3(O[C@H](c4ccc(C(F)(F)F)cc4)N=C3C[C@H](c3ccc(OC)cc3)[C@H]1C)N(C1CCN(Cc3ccccc3)CC1)C2=O`, the inhibition is reported as 3.26% (inactive).
With `Cc1ccc(Cc2cnc(N)s2)o1` the inhibition was 20.7% (active).
`COC(=O)C1=C(C)N(Cc2ccc(C(F)(F)F)cc2)C(=NCc2ccc(C(F)(F)F)cc2)NC1c1cccc(Cl)c1` (stereo unspecified) was tested, and the inhibition was 1.76% (inactive).
In the case of `CSc1nc(N(C)NC(=O)c2cccc(C)c2)c2ccccc2n1`, the inhibition is reported as -2.67% (inactive).
For `CC[C@H](NC(=O)[C@H](Cc1ccccc1)NC(=O)[C@H]1O[C@@H](n2cnc3c(=O)[nH]c(N)nc32)[C@H](O)[C@@H]1O)c1ccccc1`, the inhibition was 1.67% (inactive).
In the case of `COc1ccccc1C(=O)NCC(=O)OCC(=O)NNC(=O)c1ccc(Br)cc1`, the inhibition is reported as 7.36% (inactive).
`Nc1ncnc2c1ncn2[C@@H]1O[C@H](C(=O)N[C@@H](CCc2ccccc2)C(=O)NCC(=O)N2CCOCC2)[C@@H](O)[C@H]1O` was tested, and the inhibition was 10.8% (inactive).
`CCOC(=O)C(C)n1nc(-c2ccccc2)c2ccccc2c1=O` (stereo unspecified) was tested, and the inhibition was 1.19% (inactive).
`O=C(N/N=C/c1ccc(Br)o1)c1cncc(Br)c1` was tested, and the inhibition was -0.44% (inactive).
With `Nc1ncnc2c1ncn2[C@@H]1O[C@H](C(=O)N[C@@H](CCc2ccccc2)C(=O)N2CCCN(Cc3cccs3)CC2)[C@@H](O)[C@H]1O` the inhibition was 3.68% (inactive).
`COc1ccc(-c2ccccc2C2Cc3nnccc3CN2C(=O)Nc2ccccc2)cc1` (stereo unspecified) was tested, and the inhibition was -1.6% (inactive).
`CC(C)CNc1cccc2c1S(=O)(=O)N[C@H](C)CO2` was tested, and the inhibition was 0.56% (inactive).
In the case of `O=[N+]([O-])c1ccc(C=Nc2ccc(Cl)cc2Cl)s1`, the inhibition is reported as -1.69% (inactive).
In the case of `COCCCNC(=S)NNC(=O)C(O)(c1ccccc1)c1ccccc1`, the inhibition is reported as 24.9% (active).
`CCc1c(-c2ccccc2OC)ncn1CCc1ccccc1OC` was tested, and the inhibition was 7.58% (inactive).
For `CCCCNc1cccc2c1S(=O)(=O)N[C@@H](C)CO2`, the inhibition was 2.35% (inactive).
`NC1=CC(=O)C(=O)c2cccnc21` was tested, and the inhibition was 23.6% (active).
For `Cc1cc(C)c(NC(=O)CN2C(=O)NC(Cc3ccccc3)C2=O)c(C)c1` (stereo unspecified), the inhibition was -1.72% (inactive).
`Cc1c(CCC(=O)O)c(=O)oc2c(C)c(OCc3ccccc3Cl)ccc12` was tested, and the inhibition was -7.63% (inactive).
For `CN1C(=O)C2CC(O)C(SC3CC4C(=O)N(C)C(=O)C4CC3O)CC2C1=O` (stereo unspecified), the inhibition was 0.12% (inactive).
With `COC(=O)[C@]1(Cc2ccccc2)NC=C(C(=O)c2ccccc2)[C@@H]1c1cccc(OC)c1` the inhibition was -0.52% (inactive).
For `Nc1nc2c(ncn2[C@@H]2O[C@H](C(=O)N[C@H](Cc3ccccc3)C(=O)NCC3CCCCC3)[C@@H](O)[C@H]2O)c(=O)[nH]1`, the inhibition was -5.72% (inactive).
`C=CCn1c(=O)c(C(=O)NCc2ccc3c(c2)OCO3)c(O)c2ccccc21` was tested, and the inhibition was 4.79% (inactive).
In the case of `COC(=O)Cc1nnn2c1[C@H](C)[C@H](c1ccccc1Br)OCC2`, the inhibition is reported as -3.6% (inactive).
`CCN(CC)c1ccc(C(=O)N/N=C(\C)c2cccc(OC)c2)cc1` was tested, and the inhibition was 6.48% (inactive).
In the case of `O=C(N/N=C/c1cc([N+](=O)[O-])ccc1O)/C(=C\c1cccs1)NC(=O)c1ccccc1`, the inhibition is reported as 30.9% (active).
With `NC(=O)c1ncn([C@@H]2O[C@H](C(=O)O)[C@@H](O)[C@H]2O)n1` the inhibition was 6.54% (inactive).
For `CCOc1cc(/C=N/NC(=O)c2cccc(S(=O)(=O)N3CCOCC3)c2)ccc1OCC(=O)N(C)C`, the inhibition was -6.38% (inactive).
For `CNS(=O)(=O)c1ccc2c(c1)[nH]c(=S)n2C`, the inhibition was 45.4% (active).
In the case of `NNC(=O)c1oc2nc(-c3ccccc3)cc(-c3ccco3)c2c1N`, the inhibition is reported as 16.2% (inactive).
For `Clc1cccc2c1C1CC2CCN1Cc1ccccc1` (stereo unspecified), the inhibition was -2.68% (inactive).
In the case of `COCCNC(=O)Nc1ccc2nc(-c3ccco3)c(-c3ccco3)nc2c1`, the inhibition is reported as 48% (active).
With `CCOC(=O)c1ccc(NC(=O)CNC(=O)c2ccco2)cc1` the inhibition was -5.65% (inactive).
With `Cc1ccc(-c2nn(-c3ccccc3)cc2/C=C/C(=O)Nc2cccc(S(N)(=O)=O)c2)cc1` the inhibition was 83.6% (active).
`Cc1nn(C)cc1N1C(=O)c2cccc3c(N)ccc(c23)C1=O` was tested, and the inhibition was 38% (active).
With `COc1ccc(/C=C/c2c(-c3cccc(C)c3)oc3ccc(-c4ccc5c(c4)OCO5)cc23)cc1` the inhibition was -3.78% (inactive).
With `O=C(Nc1c(Cl)c(C2CC2)nn1-c1ccccc1)C(Cl)(Cl)Cl` the inhibition was 4.25% (inactive).
With `O=C(Cn1cnc2ccccc21)N/N=C/c1ccco1` the inhibition was 3.99% (inactive).
For `C[C@H](O)[C@@H]1C(=O)N2CCc3c([nH]c4c(-c5ccc6c(c5)OCO6)cccc34)[C@@H]2C[C@@H]1N(C)C(=O)c1ccco1`, the inhibition was -0.59% (inactive).
With `CSc1ccc(/C=N/NC(=O)c2cccc(Cl)c2)cc1` the inhibition was -1.56% (inactive).
With `COc1ccc(-c2c(-c3cc(OC)cc(OC)c3)n(C)c3ccc(-c4ccn[nH]4)cc23)cc1` the inhibition was 23.9% (active).

Reference: PubChem BioAssay AID651800 (The Scripps Research Institute Molecular Screening Center, 2012)
